From PubChem BioAssay
Active and inactive are the calls of the source.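 Rule for the calls, unless noted: active = inhibition of the reporter signal at or above 50%; inactive = inhibition below 50%.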

Key:
[1] = inhibitors of TNFa-induced NFkB p65 translocation, primary screen, imaging, HUVEC, MLSMR starter and 10KST1 sets (AID 438;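 active = inhibition above 20% together with a positive visual image hit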;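 note: compound added about 3h40 before a 20 min TNFalpha stimulation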;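 for inhibition: signal is the nuclear over cytoplasmic p65 intensity ratio per well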); conditions: HUVEC TNFa-induced p65 nuclear translocation; cell count: measured here: nuclei count (cytotoxicity indicator), at 2.08 µM; inhibition: at 2 µM, stronger effect = higher value, 0% TNFa-plus-vehicle, 100% no-TNFa wells
[2] = inhibitors of mutant huntingtin aggregation, primary screen, imaging, exon1htt(103Q)mCFP cells, high-content imaging (AID 483;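 active = visual image review flags a hit and inhibition of aggregation exceeds 20%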;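 note: compound exposure lasted 3 days before fixation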;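 for nuclei count: percent of the per-plate median nuclei count of sample wells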); conditions: exon1htt(103Q)mCFP cell line, aggregate imaging, at 2 µM; inhibition of aggregation: stronger effect = higher value; nuclei count: measured here: cell count, toxicity
[3] = inhibitors of E-selectin induction by TNFa, primary screen, imaging, HUVEC, immunofluorescence, MLSMR starter and 10KST1 sets (AID 487;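 active = visually confirmed hit in the image check and inhibition above 20%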;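 for inhibition: signal is fraction of cell area covered by stained E-selectin grains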;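 for nuclei count: 100% = median nuclei count of all wells on the same plate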); conditions: HUVEC TNFalpha-induced E-selectin immunofluorescence imaging, at 2 µM; inhibition: stronger effect = higher value; nuclei count: measured here: cell number, toxicity
[4] = target: Voltage-gated potassium channel subunit beta-2 (Rattus norvegicus) (UniProt P62483); assay: KvBeta enzyme negative modulators, primary screen, biochemical, NADPH fluorescence (AID 622;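 active = fluorescence slope higher than the sample average by over 3 SD, cut at about -0.22 in these data, passing the limit was not always enough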;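 note: slope of raw intensity against log time taken from 70 to 1610 s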); conditions: recombinant KvBeta, 4-cyanobenzaldehyde reduction, at 10 µM, stronger effect = higher value
[5] = target: Voltage-gated potassium channel subunit beta-2 (Rattus norvegicus) (UniProt P62483); assay: KvBeta positive modulators, primary screen, biochemical, NADPH fluorescence (AID 623;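 active = NADPH fluorescence slope more negative than the mean of all samples by about 3 SD, 99.7% confidence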;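 note: fluorescence intensity change per second fitted from 20 to 320 s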); conditions: Recombinant KvBeta, NADPH fluorescence decrease slope, 10 min; at 10 µM; stronger effect = lower value
[6] = target: Alpha-2C adrenergic receptor (Homo sapiens) (UniProt P18825); assay: modulators of alpha2C/GIRK thallium flux, primary screen, cell-based, HEK293 alpha2C/GIRK1/2 (AID 624;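 active = fluorescence slope after compound addition differing from the mean of all screened samples at 99.7% confidence, in either direction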;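 note: slope of fluorescence ratio to pre-addition baseline per second over 15 to 24 s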); conditions: thallium flux BTC fluorescence, at 10 µM, actives lie on both sides
[7] = inhibitors of Sendai virus-induced IRF3 signaling, primary screen, TLR/RLR signaling modifier project, cell-based, Sendai virus stimulus, luciferase, 10K MLSCN set (AID 602276;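 active = inhibition at or above 50% at 10 µM; inactive = inhibition below 50%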;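 note: firefly luciferase from ISG56 promoter only with Renilla not read in this screen; 0% = Sendai virus plus DMSO and 100% = medium plus DMSO without virus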); conditions: HEK293 RL24 IRF3 luciferase reporter, at 10 µM, stronger effect = higher value
[8] = inhibitors of poly I:C-induced TLR3 signaling, primary screen, cell-based, poly I:C stimulus, luciferase, 10K MLSCN set (AID 602277); conditions: HEK293-TLR3 RL24 IRF3 luciferase reporter, at 10 µM, stronger effect = higher value

Voltage-gated potassium channel subunit beta-2 (Rattus norvegicus), sequence (P62483 whole entry, looked up): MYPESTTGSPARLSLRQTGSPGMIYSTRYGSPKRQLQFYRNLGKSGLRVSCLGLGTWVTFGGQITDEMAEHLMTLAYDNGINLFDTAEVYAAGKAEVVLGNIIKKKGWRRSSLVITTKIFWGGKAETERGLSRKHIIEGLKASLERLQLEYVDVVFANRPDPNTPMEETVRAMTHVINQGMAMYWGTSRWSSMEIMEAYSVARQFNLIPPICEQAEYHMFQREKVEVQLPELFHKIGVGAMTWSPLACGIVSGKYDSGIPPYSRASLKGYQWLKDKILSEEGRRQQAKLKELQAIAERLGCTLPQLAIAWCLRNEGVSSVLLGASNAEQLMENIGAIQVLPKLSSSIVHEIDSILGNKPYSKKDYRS
Alpha-2C adrenergic receptor (Homo sapiens), sequence (P18825 whole entry, looked up): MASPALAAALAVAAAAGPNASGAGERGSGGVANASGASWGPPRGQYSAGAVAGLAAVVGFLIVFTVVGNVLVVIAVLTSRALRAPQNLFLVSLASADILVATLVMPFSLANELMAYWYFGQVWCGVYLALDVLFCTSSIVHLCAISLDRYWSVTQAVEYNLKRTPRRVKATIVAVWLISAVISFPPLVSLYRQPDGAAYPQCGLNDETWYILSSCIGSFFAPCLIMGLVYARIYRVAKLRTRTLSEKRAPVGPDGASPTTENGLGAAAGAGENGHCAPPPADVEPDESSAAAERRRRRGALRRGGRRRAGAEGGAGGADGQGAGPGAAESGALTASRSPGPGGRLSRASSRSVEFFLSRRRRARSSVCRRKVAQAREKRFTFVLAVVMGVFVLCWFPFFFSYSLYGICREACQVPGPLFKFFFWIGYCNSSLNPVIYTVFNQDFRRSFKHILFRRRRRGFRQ

| Structure (SMILES) | cell count [1] | inhibition [1] | inhibition of aggregation [2] | nuclei count [2] [%] | inhibition [3] | nuclei count [3] [%] | fluorescence slope [4] | NADPH fluorescence slope [5] | slope [6] | inhibition [7] | inhibition [8] |
| --- | --- | --- | --- | --- | --- | --- | --- | --- | --- | --- | --- |
| COc1ccc(S(=O)(=O)Nc2cc(C)on2)cc1OC | 455 | 6.5% (inactive) | -7.8% (inactive) | 109 | -171% (inactive) | 136 | -0.523 (inactive) | 9.2e-06 (inactive) | 0.00556 (inactive) | 7.69% (inactive) | 12.8% (inactive) |
| CCCCn1c(SCC(=O)Nc2cc(C)on2)nnc1-c1cccnc1 | 414 | -3.9% (inactive) | 1.7% (inactive) | 121 | -26.4% (inactive) | 123 | -0.00106 (inactive) | -3.1e-05 (inactive) | 0.00399 (inactive) | 11.3% (inactive) | 6.93% (inactive) |
| CC1=C(C(=O)Nc2ccccc2)C(c2ccccn2)n2nc(CCCO)nc2N1 (stereo not drawn) | 662 | 6.2% (inactive) | 13.8% (inactive) | 93.5 | -8.5% (inactive) | 116 | -0.532 (inactive) | -2.2e-05 (inactive) | 0.00679 (inactive) | 9.62% (inactive) | 29.7% (inactive) |
| c1ccc(-c2ccc(-c3ccccn3)nn2)nc1 | 231 | 11.2% (inactive) | -2.4% (inactive) | 67.7 | -48.9% (inactive) | 121 | -0.419 (inactive) | -1.3e-05 (inactive) | 0.00636 (inactive) | 7.62% (inactive) | 70.6% (active) |
| CCN1C(=O)c2cccc3c(NC(=O)c4ccc(S(=O)(=O)N(C)C)cc4)ccc1c23 | 323 | -7.9% (inactive) | -2.1% (inactive) | 109 | -23.9% (inactive) | 111 | -0.319 (inactive) | -4.5e-05 (inactive) | 0.0056 (inactive) | 23.8% (inactive) | 30.8% (inactive) |
| CCOC(=O)N1CCC(N2C(=O)c3ccc(C(=O)NCc4ccco4)cc3C2=O)CC1 | 646 | -6.1% (inactive) | 0.7% (inactive) | 96.3 | -40.8% (inactive) | 126 | -0.59 (inactive) | -2.2e-06 (inactive) | 0.00518 (inactive) | 7.39% (inactive) | 26.2% (inactive) |
| CN(Cc1ccccc1)C(=O)CNC(=O)Cn1cnc2ccccc2c1=O | 773 | 1.1% (inactive) | -13.9% (inactive) | 95.7 | -18.9% (inactive) | 111 | -0.602 (inactive) | -2.5e-06 (inactive) | 0.00729 (inactive) | 4.6% (inactive) | 10.1% (inactive) |
| N#Cc1ccccc1Cn1c(=O)n(Cc2ccc(C(=O)NCc3ccco3)cc2)c(=O)c2sccc21 | 865 | -0.6% (inactive) | 9.3% (inactive) | 120 | -55.6% (inactive) | 115 | -0.577 (inactive) | -4.1e-05 (inactive) | 0.00686 (inactive) | 11.4% (inactive) | 17.2% (inactive) |
